Growth data for seven compounds are collected here from PubChem BioAssay (NCI).

The panel holds about 83,000 compounds, 20% with a hit somewhere; the sample as a whole holds those more often.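 96-well plates, one dose, 48 hours. Percent growth reported; active if below 10.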 A number with no mark means an inactive call. Calls of active or inactive are those of the source.

Common to all, as to test: NCI-60 one-dose screen, 48 h (100 = growth as untreated, 0 = no growth, -100 = all killed)
One test deals with SK-MEL-2 melanoma. The note with it: 10 µM unless noted.
Another test has as its system EKVX NSCLC. To be noted: 10 µM unless noted.
Another test deals with SN12C renal. To be noted: 10 µM unless noted.
The test system of the next test is UO-31 renal. The note with it: 10 µM unless noted.
A further test has as its system TK-10 renal. The note with it: 10 µM unless noted.
The subject of the next test is ACHN renal. The note with it: 10 µM unless noted.
The test system of another test is CAKI-1 renal. The note with it: 10 µM unless noted.
For another test, the system named is A498 renal. The note with it: 10 µM unless noted.
Another test concerns CCRF-CEM leukemia. To be noted: 10 µM unless noted.
For a further test, the system named is MOLT-4 leukemia. The note with it: 10 µM unless noted.
A further test deals with SR leukemia. The note with it: 10 µM unless noted.
Another test deals with RPMI-8226 leukemia. To be noted: 10 µM unless noted.
Another test has as its system OVCAR-8 ovarian. To be noted: 10 µM unless noted.
A further test concerns OVCAR-5 ovarian. The note with it: 10 µM unless noted.
The subject of another test is OVCAR-4 ovarian. To be noted: 10 µM.
In the next test the test system is SK-OV-3 ovarian. To be noted: 10 µM unless noted.
Another test deals with IGROV1 ovarian. The note with it: 10 µM unless noted.
The next test relates to HS 578T breast. To be noted: 10 µM unless noted.
In a further test the test system is NCI/ADR-RES ovarian. To be noted: 10 µM unless noted.
For the next test, the system named is OVCAR-3 ovarian. To be noted: 10 µM unless noted.

Consider `O=C(Nc1ccc(F)cc1)c1ccccc1`, for which the growth in the test on SK-MEL-2 melanoma was 106%; with EKVX NSCLC, 101%; with SN12C renal, 102%; in the test on UO-31 renal, 94.3%; in the test on TK-10 renal it was 95.7%; with ACHN renal, 101%. Besides, the growth with CAKI-1 renal is 91.6%; in the test with A498 renal it was 92.4%; in the test with CCRF-CEM leukemia, 100%; in the test on MOLT-4 leukemia it was 97.8%; in the test on SR leukemia it was 88.8%; in the test with RPMI-8226 leukemia, 102%. In addition, the growth in the test with OVCAR-8 ovarian was 105%; in the test with OVCAR-5 ovarian, 105%; with OVCAR-4 ovarian it was 100%; with SK-OV-3 ovarian, 112%; in the test with IGROV1 ovarian it was 110%; with HS 578T breast, 107%. Also, the growth in the test with NCI/ADR-RES ovarian was 98.9%.
On to `CC1=C/C(=C(\c2cc(C)c(O)c(C(=O)O)c2)c2c(Cl)cccc2Cl)C=C(C(=O)O)C1=O`, for which the growth is 104% in the test with SK-MEL-2 melanoma; 95.3% in the test on EKVX NSCLC; 97.1% in the test on SN12C renal; 67.8% with UO-31 renal; 108% in the test on TK-10 renal; 92.7% with ACHN renal. Also, the growth with CAKI-1 renal is 88.1%; in the test with A498 renal it was 110%; in the test with CCRF-CEM leukemia, 103%; in the test with MOLT-4 leukemia, 102%; in the test on SR leukemia, 102%; in the test with RPMI-8226 leukemia, 102%. The growth was 100% in the test with OVCAR-8 ovarian; 106% with OVCAR-5 ovarian; 108% in the test with OVCAR-4 ovarian; 93.3% in the test on SK-OV-3 ovarian; 101% in the test on IGROV1 ovarian; 99.2% in the test with HS 578T breast. Also, in the test on NCI/ADR-RES ovarian, the growth is 99.9%.
`Nc1cc(C(=O)O)[nH]c(=S)n1`: the growth in the test with SK-MEL-2 melanoma is 98.9%; with EKVX NSCLC, 92.6%; in the test on SN12C renal, 99.7%; in the test with UO-31 renal, 87.5%; in the test on TK-10 renal, 93.4%; with ACHN renal, 103%. The growth in the test on CAKI-1 renal was 94.9%; in the test on A498 renal, 101%; in the test on CCRF-CEM leukemia, 94.5%; with MOLT-4 leukemia it was 101%; in the test with SR leukemia, 94.2%; in the test with RPMI-8226 leukemia, 95%. Also, the growth with OVCAR-8 ovarian is 101%; with OVCAR-5 ovarian, 96.1%; in the test on OVCAR-4 ovarian, 105%; in the test with SK-OV-3 ovarian it was 115%; in the test with IGROV1 ovarian, 95.4%; in the test on HS 578T breast, 98.1%.
Turning to `NC(=S)Cc1ccccc1`, the growth was 103% in the test with SK-MEL-2 melanoma; 97.9% in the test with EKVX NSCLC; 94.7% with SN12C renal; 84.4% in the test with UO-31 renal; 94.3% with TK-10 renal; 98.1% in the test on ACHN renal. Also, the growth in the test with CAKI-1 renal was 89.1%; in the test on A498 renal, 73.6%; in the test on CCRF-CEM leukemia, 105%; in the test on MOLT-4 leukemia, 103%; in the test with SR leukemia it was 97.9%; in the test with RPMI-8226 leukemia, 99.2%. Also, the growth in the test on OVCAR-8 ovarian is 103%; in the test on OVCAR-5 ovarian it was 100%; with OVCAR-4 ovarian, 97%; in the test with SK-OV-3 ovarian it was 103%; in the test on IGROV1 ovarian it was 107%; with HS 578T breast, 102%. The growth in the test on NCI/ADR-RES ovarian is 105%.
Regarding `CC(C)c1ccc(C(=O)Nc2sc3c(c2C#N)CCC(=O)C3)cc1`, the growth is -20.1% (active) in the test on SK-MEL-2 melanoma; 7.96% (active) with EKVX NSCLC; 4.66% (active) with SN12C renal; -97% (active) with UO-31 renal; 0.974% (active) with TK-10 renal; -90.5% (active) in the test with ACHN renal. Moreover, the growth in the test with CAKI-1 renal is -44.3% (active); in the test with A498 renal, 24.6%; in the test on CCRF-CEM leukemia, 1.37% (active); in the test with MOLT-4 leukemia it was 0.0788% (active); in the test with SR leukemia it was -11.7% (active); in the test with RPMI-8226 leukemia, -35.2% (active). For the same compound, the growth in the test on OVCAR-8 ovarian was 13.7%; with OVCAR-5 ovarian, 11.1%; in the test on OVCAR-4 ovarian, -78% (active); with SK-OV-3 ovarian, 20.8%; with IGROV1 ovarian it was 18.4%; in the test on HS 578T breast, 25.4%. For the same compound, the growth in the test with NCI/ADR-RES ovarian was 3.12% (active).
Turning to `CCOC(=O)COc1ccc2c(c1)O/C(=C\c1ccc(O)cc1)C2=O`, the growth in the test with SK-MEL-2 melanoma was 116%; in the test on EKVX NSCLC it was 104%; in the test on SN12C renal it was 98.7%; in the test with UO-31 renal, 78.5%; in the test on TK-10 renal it was 106%; in the test with ACHN renal it was 102%. For the same compound, the growth in the test with CAKI-1 renal was 93.1%; in the test on A498 renal it was 88.6%; in the test with CCRF-CEM leukemia, 118%; with MOLT-4 leukemia, 117%; in the test with SR leukemia it was 93.8%; in the test on RPMI-8226 leukemia, 119%. For the same compound, the growth is 105% in the test on OVCAR-8 ovarian; 102% with OVCAR-5 ovarian; 108% with OVCAR-4 ovarian; 117% with SK-OV-3 ovarian; 106% with IGROV1 ovarian; 106% in the test with OVCAR-3 ovarian. Also, the growth with NCI/ADR-RES ovarian was 108%.
As for `CCOC(=O)C(c1ccccc1)N1C(=O)c2ccccc2C1=O` (configuration not stated), the growth in the test on SK-MEL-2 melanoma is 104%; in the test with EKVX NSCLC it was 91.4%; in the test with SN12C renal, 104%; in the test with UO-31 renal, 91.4%; with TK-10 renal, 106%; with ACHN renal it was 102%. Further, the growth in the test with CAKI-1 renal was 86.4%; in the test with A498 renal, 89.3%; in the test with CCRF-CEM leukemia, 102%; in the test with MOLT-4 leukemia, 101%; in the test on SR leukemia, 115%; with RPMI-8226 leukemia, 98%. The growth in the test on OVCAR-8 ovarian was 99.7%; with OVCAR-5 ovarian, 99.7%; with OVCAR-4 ovarian, 97.7%; in the test with SK-OV-3 ovarian, 95.4%; with IGROV1 ovarian, 96.5%; with HS 578T breast, 92.3%. In addition, the growth in the test on NCI/ADR-RES ovarian is 99.3%.
